Bioassay records as filed in PubChem.
Rows were chosen to be rich in hits. Some 1.3% of all compounds tested hit in one or more screens of this group.
a7 integrin act – qHTS for Activators of Integrin-Mediated Alleviation for Muscular Dystrophy. alpha7betagal myoblasts, beta-gal FDG fluorescence, 48 h. Potency, µM (top dose mostly 38.3 µM), without a hit: top-dose activation, usual class: activators. hit rate 0.064% among 350,000;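 also: potency is read from the fitted curve at half-maximal effect; 100% = response of the positive control SU9516; nearly all actives have a fitted effect of over 60% in size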
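alpha7betagal+/- myoblasts (passage 13, 250/well) treated 48 h at 37C with compounds at 1:260 dilution of DMSO stock. Lysed, then beta-galactosidase activity read as FDG fluorescence (ex 480/em 540) after 30 min, with pre-read for autofluorescence.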
PKM2 act – qHTS Assay for Activators of Human Muscle isoform 2 Pyruvate Kinase. Pyruvate kinase PKM (Homo sapiens), P14618. purified PKM2, Kinase-Glo ATP luminescence, activation; response scale: 0% is enzyme alone, no compound. Potency, µM (titrated, usually from 57.5 µM), without a hit: at the top dose activation, most hits filed as activators. hit rate 0.34% among 260,000; also: potency is read from the fitted curve at half-maximal effect; % is scaled to controls: 0 for no effect and ±100 for the full control effect; nearly all actives have a fitted effect of over 55% in size
Target sequence (P14618 whole entry, looked up, canonical isoform): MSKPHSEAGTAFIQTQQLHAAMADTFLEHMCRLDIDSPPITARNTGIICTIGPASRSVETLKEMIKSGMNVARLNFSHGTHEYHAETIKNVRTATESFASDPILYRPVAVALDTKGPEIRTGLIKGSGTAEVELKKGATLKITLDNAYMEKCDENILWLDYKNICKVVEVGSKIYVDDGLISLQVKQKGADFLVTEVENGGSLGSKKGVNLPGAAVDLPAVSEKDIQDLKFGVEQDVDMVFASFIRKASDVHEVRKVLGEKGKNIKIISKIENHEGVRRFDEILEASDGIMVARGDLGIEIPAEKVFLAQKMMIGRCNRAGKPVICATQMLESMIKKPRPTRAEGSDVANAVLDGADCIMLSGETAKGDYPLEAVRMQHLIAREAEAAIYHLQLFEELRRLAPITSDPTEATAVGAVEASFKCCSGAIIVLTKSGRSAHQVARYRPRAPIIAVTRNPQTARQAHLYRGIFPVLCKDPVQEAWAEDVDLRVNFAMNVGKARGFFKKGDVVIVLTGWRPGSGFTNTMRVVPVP
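hPK-M2, >95% pure; 0.1 mM ADP / 0.5 mM PEP final; imidazole pH7.2 buffer w/ 7 mM MgCl2, 50 mM KCl; 1 h RT; Kinase-Glo lum. Intermediate enzyme activity for dual inhibitor/activator qHTS.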
BRCA1 expr up – qHTS Assay to Identify Small Molecule Activators of BRCA1 Expression. MCF7-BRCA1-FFLuc reporter, luminescence, 48 h; response scale: scaled: vehicle 0%, 10 µM genistein 100%. Potency, µM (series often up to 46.1 µM), for the others: at the top dose activation, actives largely listed as activators. hit rate 1.1% among 380,000. AID 624202, 2012; also: potency is read from the fitted curve at half-maximal effect; nearly all actives have a fitted effect of over 80% in size
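MCF7 cells carrying a BRCA1-firefly luciferase reporter (2000 cells/well, phenol-red free MEM) were attached for 2 h at 37 °C, then given compounds for 48 h. Luminescence was read 15 min after luciferase reagent; activity normalized to genistein (10 microM) and DMSO.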
Apoferritin bind – qHTS Assay for Identification of Novel General Anesthetics; Ferritin light chain (Equus caballus), P02791; apoferritin/1-aminoanthracene competitive binding, fluorescence; Potency, µM (series often up to 77.5 µM), inactives show top-dose activity change, negative = displacement, actives largely listed as inhibitors; hit rate 0.074% among 350,000; also: potency is read from the fitted curve at half-maximal effect; % is scaled to controls: 0 for no effect and ±100 for the full control effect; nearly all actives have a fitted effect of over 20% in size
Target sequence (P02791 2-175 limits assumed): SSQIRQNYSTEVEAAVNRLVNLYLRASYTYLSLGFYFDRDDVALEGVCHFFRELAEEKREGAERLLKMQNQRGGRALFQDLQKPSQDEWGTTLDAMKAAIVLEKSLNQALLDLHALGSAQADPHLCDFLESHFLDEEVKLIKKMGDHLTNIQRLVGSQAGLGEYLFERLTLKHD
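10 uM apoferritin + 50% sat. 1-AMA, PBS; cpd 10 min RT; Ex380/Em535 endpoint; normalized to free probe vs complex; 4-param Hill fit; propofol titration as pos. ctrl.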
IL-2 act – qHTS of IL-2 Activators; hit rate 0.065% among 360,000; IL-2 activation reporter assay, cell-based qHTS; stimulated with anti-CD3/CD4/CD28 beads; in transgenic mouse T cells; AID 652025, 2013; activation, % (series mostly up to about 46 µM); in the data active = activation above about 50%; inconclusive = mostly about 30% to 49%; also: 0% is about no effect
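Readout is EGFP and DsRed signal by fluorescent plate cytometry after 18 h at 37 degrees C. Transgenic mouse T cells (750/well) received compound for 60 min before bead stimulation (anti-CD3, anti-CD4, anti-CD28); memory T cells served as non-tolerant control.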
* hit, by the source's call; ? = inconclusive; . = no result shown; [ ] = dose if it differs, or a comment. Unless noted, calls follow the shape of the dose curve; as a rule, active = well fitted curve in the direction sought with a large enough effect; inconclusive = small, poorly fitted or top-dose-only effect, or another doubt; inactive = no such curve, though single readings can be large; an effect the other way counts as inactive or inconclusive.

SMILES	a7 integrin act	PKM2 act	BRCA1 expr up	Apoferritin bind	IL-2 act
O=C(Nc1ccc(OC(F)F)cc1)c1nc(SCc2ccccc2F)ncc1Cl	.	.	-6%	.	.
Cc1ccc(N2CC(NC(=O)CCc3ccccc3)CC2=O)cc1 (stereo not given)	.	.	.	8%	.
O=C(NC1CCc2ccccc21)c1cc(COc2cncc(Cl)c2)on1 (stereo not given)	?	1%	84%	45µM*	-4
O=C(Nc1ccc2c(c1)OCCO2)N1CCN(Cc2ccccc2)CC1	-8%	6%	13µM*	-4%	2
C[C@@]12C=Cc3occc3[C@H]1CC[C@]13CC(=O)[C@@H](CC[C@H]12)C3	.	.	.	-2%	.
C=CCc1cccc(CNc2nc3ccccc3n2C(C)C)c1O	-39%	32µM*	-56%	-7%	-3
CCc1ccc(NC(=O)N(Cc2cn(CC)c3ccccc23)C2CCCCC2)cc1	.	.	-7%	104%	.
Cc1noc(C)c1-c1ccc2ncnc(NCc3cccc(Cl)c3)c2c1	.	.	.	-8%	.
COc1ccc(-c2nnc(-c3cccnc3)o2)cc1	9%	-7%	?	-8%	-1
O=C(NCc1ccco1)/C(=C\c1cccs1)NC(=O)c1ccsc1	23%	1%	-5%	-2%	1
Cc1cccc(-n2nnnc2SCC(=O)Nc2cccc(S(N)(=O)=O)c2)c1	3%	5µM*	-4%	-14%	1
S=C(NCc1cccc(Cl)c1)NCc1ccco1	20%	1%	9%	-3%	-4
Cc1ccc(OCC(=O)Nc2nnc(C3CCCO3)s2)c(Br)c1 (stereo not given)	0%	-3%	-15%	-21%	0
CC(C)(C)[C@@H](O)C(Cc1ccc(Cl)cc1)n1cncn1 (stereo not given in full)	.	.	.	-6%	.
N#C/C(=C\Nc1ccc(Cl)cn1)S(=O)(=O)c1ccccn1	4%	10µM*	-2%	-5%	1
COc1cccc(C=C(C#N)C(=O)c2ccccc2)c1	.	.	17%	.	1
Cc1oc(-c2ccc(Cl)cc2)nc1CSc1nnc(C)n2c1cc1sccc12	.	.	.	-1%	.
CCN(CC)c1ccc(/C=C(\C#N)c2ccccn2)cc1	-47%	-3%	?	-20%	-4
CCC(=O)Nc1ccc2nc(C3CC3)n(Cc3ccccc3)c(=O)c2c1	-6%	1%	4µM*	-10%	1
Cc1ccc2nc(NCc3ccccc3)c(C=NCc3ccccc3)c(=O)n2c1	-36%	2%	13µM*	-13%	-3
O=c1c(Cl)c(Nc2cccc(Cl)c2)cnn1-c1nc2ccccc2s1	11%	-4%	14µM*	-8%	-1
CC(C)NC(=O)NC(=O)CSc1ncc(C(F)(F)F)cc1Cl	5%	14µM*	-17%	-18%	-2
COc1cccc2ccc(/C=C/c3ccc4c(c3)OCO4)nc12	.	.	3.5µM*	.	.
O=C(N/N=C\c1ccc2c(c1)OCO2)c1ccco1	20%	-45%	3.2µM*	-4%	-3
Cc1ccc(CSc2nc3ccsc3c(=O)n2Cc2ccccn2)cc1	-10%	3%	1%	-2%	-5
SMILES	a7 integrin act	PKM2 act	BRCA1 expr up	Apoferritin bind	IL-2 act
CC[n+]1cccc(Br)c1	.	.	-2%	.	.
CCOc1cnc(-c2ccc(Cl)cc2)o1	12%	-5%	35%	-2%	2
Cc1ccccc1C(=O)Nc1cccc(-c2ccc(N3CCOCC3)nn2)c1	12%	.	14µM*	.	-3
COc1cc(/C=C/c2nc3ccccc3c(=O)[nH]2)ccc1OC(F)F	0%	.	3.2µM*	4%	-3
O=C(Cc1ccc2c(c1)OCCO2)N1CCN(S(=O)(=O)c2cccs2)CC1	9%	11%	11%	-14%	-4
CN(C)/C=C(\C#N)C(=O)Nc1ccc(F)cc1	17%	-11%	?	-5%	-2
Cc1ccc(N/N=C/c2cccnc2)cc1	-2%	0%	?	-23%	-2
COc1ccc(Nc2ccc([N+](=O)[O-])cn2)cc1	11%	-1%	?	-22%	2
COc1ccc(NC(=O)Nc2cccc(C)n2)c(OC)c1	21%	.	89%	-5%	-2
Cc1cccc2c1OCC/C2=N\NC(=O)COc1ccccc1	-9%	0%	11µM*	?	-1
c1ccc(-c2nc(N3CCN(c4ccccc4)CC3)nc(-n3ccnc3)n2)cc1	30%	0%	-52%	-16%	-3
CCC(C(=O)NCc1ccccc1Cl)n1c(=O)c2cccn2c2ccccc21 (stereo not given)	.	.	.	-3%	.
COC(=O)C(Cc1ccc(OC(=O)c2ccc(Cl)cc2)cc1)N1Cc2ccccc2C1=O (stereo not given)	5%	5%	13µM*	-3%	1
Cc1ccc(-c2nnc(-c3ccc(Br)cc3)o2)o1	1%	1%	3.2µM*	4%	-2
CCOc1ccc(N2C(=O)c3ccccc3C2=O)cc1	-3%	-1%	-1%	-14%	-1
Cc1cccc(C=NOCCc2ccccc2)n1	9%	.	10µM*	.	-4
Nc1n[nH]c(N)c1N=Nc1ccc(Cl)cc1	-4%	-1%	43%	?	0
COc1ccc(CCNC2CC(=O)N(CCc3ccccc3)C2=O)cc1 (stereo not given)	23%	-4%	0%	-13%	-1
COC(=O)[C@@H]1CCCN1C(=O)[C@@H](C)CO	.	.	.	4%[15.3 µM]	.
O=C(NC1CC1)c1ccc(-c2cnc3cccnn23)cc1	.	.	7.9µM*	.	-1
CSc1ncccc1C(=O)OCC(=O)c1cc(C)n(C)c1C	10µM*	.	96%	.	0
COc1ccc(S(=O)(=O)Nc2cc(-c3cn4cccc(C)c4n3)ccc2C)cc1C	.	.	.	43%	.
O=C(Nc1ccc2c(c1)OCO2)c1ccc2sc([C@H]3C[C@H](O)[C@@H](CO)O3)nc2c1	.	.	8.9µM*	.	0
C#CCNC(=O)/C=C/c1ccc(OC)cc1	12%	-12%	13µM*	-6%	0
Cc1ccc2c(c1)COc1c3ccc(C(=O)N4CCOCC4)cc3nn1-2	0%	-25%	4.5µM*	0%	0
SMILES	a7 integrin act	PKM2 act	BRCA1 expr up	Apoferritin bind	IL-2 act
Cc1ccc(NC(=O)Cn2cc(C(=O)c3ccco3)c3ccccc32)c(C)c1	.	.	.	-19%	.
c1ccc(CCc2nc(-c3ccccc3)no2)cc1	14%	-4%	13µM*	-15%	-2
Cn1c(=O)n(C)c2cc(S(=O)(=O)Nc3ccccc3)ccc21	12%	4µM*	-39%	-7%	0
CCN(Cc1ccccc1)c1ccc(/C=C/c2nccc3ccccc23)cc1	.	.	-14%	.	.
CC(C)Sc1nc(N)nc(-c2cccs2)c1C#N	-24%	1%	4µM*	-13%	-4
CCCNC(=O)c1ccc(Cn2cc(-c3ccc(OC)cc3)nc2C(C)N)cc1 (stereo not given)	13%	.	11µM*	.	1
